Drawing on ChEMBL document CHEMBL3433997, “St. Jude Leishmania screening dataset” (2016), this text covers inhibition for 12 molecules.

Type in all cases: functional
Assay [1] has as its target Solute carrier family 2, facilitated glucose transporter member 1 (Homo sapiens) (UniProt P11166). Briefly: ST_JUDE_LEISH: Cytotoxicity at 2uM final concentration against transgenic Leishmania Mexicana promastigotes LmGLUT1 that are glucose transport deficient and complemented with the human glucose transporter GLUT1. Activity is measured by DNA content using SYBR green in vitro.

Assay [2] concerns the target Hexose transporter 1 (Plasmodium falciparum) (UniProt O97467). Briefly: ST_JUDE_LEISH: Cytotoxicity at 2uM final concentration against transgenic Leishmania Mexicana promastigotes LmPfHT that are glucose transport deficient and complemented with the Plasmodium falciparum hexose transporter. Activity is measured by DNA content using SYBR green in vitro.
In assay [3] the target is Glucose transporter (Leishmania mexicana) (UniProt O61059). The experiment in a line: ST_JUDE_LEISH: Cytotoxicity at 2uM final concentration against transgenic Leishmania Mexicana promastigotes LmGT2 that are glucose transport deficient and complemented with the L. Mexicana glucose transporter 2. Activity is measured by DNA content using SYBR green in vitro.

Chain of Solute carrier family 2, facilitated glucose transporter member 1 (Homo sapiens) (P11166 whole entry): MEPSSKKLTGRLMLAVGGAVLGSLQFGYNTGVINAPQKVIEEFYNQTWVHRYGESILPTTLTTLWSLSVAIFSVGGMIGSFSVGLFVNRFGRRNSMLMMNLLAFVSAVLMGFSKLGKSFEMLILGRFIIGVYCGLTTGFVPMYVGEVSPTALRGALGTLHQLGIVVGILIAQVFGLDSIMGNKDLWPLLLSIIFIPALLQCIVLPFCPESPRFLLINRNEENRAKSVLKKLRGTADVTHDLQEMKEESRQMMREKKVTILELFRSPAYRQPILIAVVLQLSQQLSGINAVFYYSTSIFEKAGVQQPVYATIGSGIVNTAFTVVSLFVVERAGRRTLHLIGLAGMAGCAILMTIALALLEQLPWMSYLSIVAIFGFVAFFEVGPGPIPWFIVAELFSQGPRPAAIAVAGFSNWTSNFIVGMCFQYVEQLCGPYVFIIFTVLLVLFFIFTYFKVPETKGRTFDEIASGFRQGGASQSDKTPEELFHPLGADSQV

On to `c1ccc(COc2ccccc2COc2ccccc2-c2ccc3cccnc3n2)cc1`, for which the inhibition in assay [1] was 0.28%; in assay [2], -0.32%; in assay [3], 5.87%.

Consider `CCOc1ccc2nc(C)cc(N/N=C/c3cccc([N+](=O)[O-])c3)c2c1`, for which the values for the inhibition in assay [1], in assay [2] and in assay [3] were 0.39%, 0.05% and -1.04%, respectively.

With `Cc1cc2c(cc1C(F)(F)F)N(C(=O)Nc1ccc(C(=O)NC3CCN(Cc4ccccc4)C3)cc1)CC2` (stereo unspecified), the inhibition in assay [1] came out at 4.56%; in assay [2] it was 4.45%; in assay [3], 4.54%.

For `Cc1c(C(=O)C2CC2CN2CCC(N3CCCC3)CC2)sc2ccccc12` (stereo unspecified), the inhibition stood at 7.33% in assay [1], 11.8% in assay [2] and 5.26% in assay [3].

As for `Cc1nnc2c(NC(=O)NC3CCCC3)cc3cc(-c4ccc(CN5CCN(C)CC5)cc4)ccc3n12`, the results for the inhibition in assay [1], in assay [2] and in assay [3] were 7.2%, 4.95% and 4.79%, respectively.

For `CC(C)n1c(CC2CCN(CC3CCN(C(=O)/C=C/c4ccc(Cl)c(Cl)c4)CC3)CC2)nc2ccccc21`, the inhibition in assay [1] is -1.74%; in assay [2] it was -2.38%; in assay [3] it was -2.53%.

With `O=C(Nc1ccc(S(=O)(=O)N2CCOCC2)cc1)c1cc(-c2cc(Cl)ccc2O)n[nH]1`, the inhibition in assay [1] came to 0.98%; in assay [2], 0.88%; in assay [3], 0.85%.

As to `CC(=O)Nc1ccc(S(=O)(=O)N2CCN(c3nc(NC4CCCC4)c4ccccc4n3)CC2)cc1`, the inhibition in assay [1] amounted to 0.69%; in assay [2], 3.35%; in assay [3], 2.94%.

Consider `O=C(Nc1ccc(N2CCN(Cc3c[nH]c4cc(F)ccc34)CC2)cc1)c1ccccc1-c1ccc(C(F)(F)F)cc1`, for which the inhibition in assay [1] came to 7.38%; in assay [2], 4.06%; in assay [3] it was 3.31%.

Regarding `CCOCCCNc1nc2cc(OC)c(OC)cc2c2nc(-c3ccccc3)nn12`, the inhibition in assay [1] was 1.59%; in assay [2] it was 2.14%; in assay [3], -2.64%.

Take `Cc1cc2cc(NC(=O)Nc3ccnc4ccccc34)ccc2n1C`: the inhibition amounted to 0.22% in assay [1], 0.43% in assay [2] and 0.82% in assay [3].

On to `CN(C)CCCn1c(N)c(-c2nc3ccccc3[nH]2)c2nc(C#N)c(C#N)nc21`, for which the inhibition in assay [1] is -1.02%; in assay [2], 2.05%; in assay [3], -0.05%.

One may read the inhibition as the change of the read-out against control, counted positive when it falls.
